The source of these data is PubChem BioAssay (NCI).

Molecules are shown by their SMILES. Compounds without any hit were thinned out: in the full panel of roughly 83,000, 20% have a hit.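 48-hour exposure, single concentration, 96-well plates; percent growth endpoint where 0 means no net growth. Active: below 10.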 Values without a mark were called inactive. Activity calls are given as the source filed them.

Some test systems named below: NCI-H23 lung; NCI-H226 lung; NCI-H322M lung; HOP-62 NSCLC; NCI-H460 lung; HOP-92 NSCLC; NCI-H522 lung; A549/ATCC NSCLC; 786-0 renal; COLO 205 colon.
What all share (test): NCI-60 one-dose screen, 48 h (100 = growth as untreated, 0 = no growth, -100 = all killed)
Conditions in all cases: 10 µM unless noted

`OC(COc1cccc2ccccc12)CN1CCN(c2ccccc2Cl)CC1` (stereo not given): the growth with NCI-H23 lung was 80.3%; with NCI-H226 lung, 106%; with NCI-H322M lung it was 95.5%; in the test with HOP-62 NSCLC, 88%; with NCI-H460 lung, 91.1%; in the test on HOP-92 NSCLC, 74.5%. The growth in the test on NCI-H522 lung was 98.8%; in the test on A549/ATCC NSCLC it was 96.6%; in the test on 786-0 renal it was 91.4%; with COLO 205 colon, 104%.

As to `CC(=O)Oc1ccc(Cl)cc1CN(C(C)=O)C1CCCCC1`, the growth was 116% in the test on NCI-H23 lung; 96.3% in the test with NCI-H226 lung; 101% in the test with NCI-H322M lung; 102% with HOP-62 NSCLC; 114% in the test with NCI-H460 lung; 83.4% in the test on HOP-92 NSCLC. The growth in the test with NCI-H522 lung is 88.2%; in the test on A549/ATCC NSCLC it was 106%; with 786-0 renal, 90%; with COLO 205 colon, 104%.

As for `CSc1ccc(SC2c3ccc(C)cc3Oc3nc(N)c(C#N)c(N)c32)cc1` (stereo not given), the growth is -74.2% (active) in the test with NCI-H23 lung; -88.7% (active) in the test on NCI-H226 lung; -20.9% (active) in the test with NCI-H322M lung; -27.8% (active) with HOP-62 NSCLC; -72.5% (active) in the test with NCI-H460 lung; -67.6% (active) with HOP-92 NSCLC. Further, the growth with NCI-H522 lung is -91.1% (active); with A549/ATCC NSCLC it was 0.603% (active); in the test with 786-0 renal it was -96.6% (active); in the test with COLO 205 colon, -76.7% (active).

On to `O=C(CN1CCCCC1)Nc1ccc2oc(=O)ccc2c1`, for which the growth in the test on NCI-H23 lung was 97.5%; in the test on NCI-H226 lung, 95.8%; with NCI-H322M lung, 105%; with HOP-62 NSCLC, 99.7%; in the test with NCI-H460 lung, 104%; in the test on HOP-92 NSCLC it was 91.3%. The growth with NCI-H522 lung is 84.6%; with A549/ATCC NSCLC, 100%; with 786-0 renal it was 107%; in the test on COLO 205 colon it was 119%.

For the compound `N=C(N)c1ccc(-c2ccc(-c3ccc4ccccc4c3)s2)s1`, the growth with NCI-H23 lung was 5.5% (active); with NCI-H226 lung it was 92.8%; in the test on NCI-H322M lung it was 26.5%; in the test with HOP-62 NSCLC it was 86.8%; in the test on NCI-H460 lung, -70.4% (active); with HOP-92 NSCLC it was 28.8%. The growth is 15.3% with NCI-H522 lung, -36.3% (active) in the test with A549/ATCC NSCLC, -39.1% (active) in the test with 786-0 renal and -40.8% (active) in the test with COLO 205 colon.

On to `O=C1c2ccccc2C(=O)c2c(N=Nc3[nH]c(=S)[nH]c3O)cccc21`, for which the growth is 41.7% with NCI-H23 lung; 28.3% in the test on NCI-H226 lung; 40.1% with NCI-H322M lung; 25% with HOP-62 NSCLC; 7.32% (active) in the test with NCI-H460 lung; 19.8% in the test on HOP-92 NSCLC. In addition, the growth was -6.34% (active) with NCI-H522 lung, 24.3% in the test on A549/ATCC NSCLC, 22.6% in the test on 786-0 renal and 19% in the test on COLO 205 colon.

As for `FC(F)(F)c1[nH]ncc1-c1nc2ccc3n[nH]c(C#Cc4cccnc4)c3c2c2c1CCCC2`, the growth in the test with NCI-H23 lung was 34.1%; in the test on NCI-H226 lung it was 47.5%; in the test on NCI-H322M lung, 32.8%; in the test with HOP-62 NSCLC it was 36%; with NCI-H460 lung, 19.1%; with HOP-92 NSCLC it was 71.6%. Moreover, the growth in the test on NCI-H522 lung was 28.7%; in the test with A549/ATCC NSCLC, 27%; in the test on 786-0 renal, 30.7%; in the test on COLO 205 colon, 33.4%.

In the case of `COc1ccc(-c2cc(-c3ccc(Nc4ccnc5cc(Cl)ccc45)cc3)nc(N3CCOCC3)n2)cc1`, the growth with NCI-H23 lung is 68%; with NCI-H226 lung, 69.4%; in the test on NCI-H322M lung, 87%; in the test on HOP-62 NSCLC, 81.6%; in the test with NCI-H460 lung, 13.3%; in the test with HOP-92 NSCLC, 67.2%. Further, the growth is 48% in the test with NCI-H522 lung, 12.3% in the test with A549/ATCC NSCLC, 69.6% with 786-0 renal and 44.7% in the test on COLO 205 colon.

With `COc1cc2nc(N3CCCC3)nc(NCc3ccccc3)c2cc1OC`, the growth with NCI-H23 lung is 82.3%; in the test on NCI-H226 lung it was 90%; in the test with NCI-H322M lung it was 79.7%; in the test on HOP-62 NSCLC, 86.8%; with NCI-H460 lung, 79.2%; in the test on HOP-92 NSCLC, 61.4%. The growth in the test with NCI-H522 lung is 73.1%; in the test with A549/ATCC NSCLC, 76%; in the test on 786-0 renal it was 78.6%; with COLO 205 colon, -20.7% (active).

Take `C#CCOc1ccc2ncnc(Nc3cccc(CNC(=O)C=C)c3)c2c1`: the growth with NCI-H23 lung was 104% [8.25 µM]; in the test on NCI-H226 lung it was 77.3% [8.25 µM]; in the test with NCI-H322M lung, 105% [8.25 µM]; with HOP-62 NSCLC, 108% [8.25 µM]; with NCI-H460 lung, 101% [8.25 µM]; with HOP-92 NSCLC, 93.3% [8.25 µM]. Also, the growth was 91.9% [8.25 µM] in the test on NCI-H522 lung, 102% [8.25 µM] with A549/ATCC NSCLC, 93.1% [8.25 µM] in the test with 786-0 renal and 111% [8.25 µM] in the test on COLO 205 colon.

`CC[N+](CC)=c1sc2c(s1)C(c1ccc(Cl)cc1)Oc1ccc(Cl)cc1-2` (stereo not given): the growth in the test with NCI-H23 lung was 6.45% (active); in the test on NCI-H226 lung it was 52.1%; with NCI-H322M lung, 16.8%; in the test with HOP-62 NSCLC, 12.4%; with NCI-H460 lung it was -29.6% (active); in the test on HOP-92 NSCLC, -18% (active). The growth with NCI-H522 lung was -12.9% (active); in the test on A549/ATCC NSCLC it was 7.61% (active); with 786-0 renal it was 30.7%; with COLO 205 colon it was -69.6% (active).

Turning to `C=CC(=O)Nc1cccc(-c2nc(SC)nc(NCc3ccccc3)c2C#N)c1`, the growth with NCI-H23 lung is 61.1%; in the test on NCI-H226 lung it was 46.8%; in the test on NCI-H322M lung it was 73.8%; in the test on HOP-62 NSCLC, 73.9%; with NCI-H460 lung it was 84%; in the test with HOP-92 NSCLC, 48.1%. For the same compound, the growth was 31.2% in the test on NCI-H522 lung, 53.4% in the test on A549/ATCC NSCLC, 66% in the test with 786-0 renal and 98% with COLO 205 colon.

Regarding `c1ccc(-c2cc3n4c(-c5ccccc5)nn(-c5ccccc5)c4cnc-3n2)cc1`, the growth in the test with NCI-H23 lung was 58.1%; in the test on NCI-H226 lung it was 73.4%; in the test on NCI-H322M lung, 23.6%; in the test with HOP-62 NSCLC, 102%; with NCI-H460 lung, 54.9%; with HOP-92 NSCLC it was 51.2%. Also, the growth with NCI-H522 lung is 9.2% (active); in the test on A549/ATCC NSCLC, 31.3%; in the test on 786-0 renal, 75.5%; with COLO 205 colon it was 75.1%.
